According to the supplement of paper PMC8047044:

Legend:
[1] = tested on: Neuro-2a; experiment: neurite formation score, plate-normalized to DMSO control mean 5.04 (score (0-8 scale)); higher = more or longer neurites; details: 1 µM
Protocol: (§1)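 Neuro-2a mouse neuroblastoma cells in PLL-coated 96-well plates were pre-treated for 1 h in DMEM(+) with each kinase inhibitor at 1 µM, then switched to serum-free DMEM(-) with inhibitor to induce neurite outgrowth and fixed about 2-3 h later. Three blinded observers scored neurite formation from 0 (no neurites) to 8 (long neurites on almost all cells).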

[2] = tested on: Neuro-2a; experiment: as above; details: 0.1 µM
Protocol: as §1, with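 “at 0.1” for “at 1”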

CCn1c(-c2nonc2N)nc2c(C#CC(C)(C)O)ncc(OC[C@H]3CCCNC3)c21
neurite formation score [1]: 4.02
neurite formation score [2]: 3.25

CNCc1ccc(-c2cc(-c3nc(-c4ccc(S(=O)(=O)C(C)C)cc4)cnc3N)on2)cc1
neurite formation score [1]: 1.29
neurite formation score [2]: 3.25

O=c1cc(-c2cccc3c2Sc2ccccc2S3)oc(N2CCOCC2)c1
neurite formation score [1]: 3.69
neurite formation score [2]: 1.92

Nc1cc(C(F)(F)F)c(-c2cc(N3CCOCC3)nc(N3CCOCC3)n2)cn1
neurite formation score [1]: 5.24
neurite formation score [2]: 2.71

Cn1cnc(=N)c2[nH]cnc21 [3-Methyladenine]
neurite formation score [1]: 4.24
neurite formation score [2]: 4.88

CNC(=O)c1ccccc1Sc1ccc2c(/C=C/c3ccccn3)n[nH]c2c1
neurite formation score [1]: 3.57
neurite formation score [2]: 4.54

CN1CCN(c2ccc(C(=O)Nc3n[nH]c4ccc(Cc5cc(F)cc(F)c5)cc34)c(NC3CCOCC3)c2)CC1 [Entrectinib]
neurite formation score [1]: 2.54
neurite formation score [2]: 0.751

CN(C)C(=O)c1cc2cnc(Nc3ccc(N4CCNCC4)cn3)nc2n1C1CCCC1
neurite formation score [1]: 4.96
neurite formation score [2]: 4.58

COc1cc2ncnc(Nc3ccc(O)c(Br)c3)c2cc1OC
neurite formation score [1]: 4.47
neurite formation score [2]: 5.09

Cn1cnc2c(F)c(Nc3ccc(Br)cc3F)c(C(=O)NOCCO)cc21
neurite formation score [1]: 3.24
neurite formation score [2]: 5.38

CN(C[C@@H]1COCCO1)S(=O)(=O)Nc1ccc2ccc3ncc(-c4cnn(C)c4)cc3c(=O)c2c1
neurite formation score [1]: 5.29
neurite formation score [2]: 4.25

Cc1ccc(S(=O)(=O)/C=C/C#N)cc1
neurite formation score [1]: 5.14
neurite formation score [2]: 2.42

O=C(Nc1ccc(CN2CCOCC2)cc1)c1ccc(-c2cccc(Cl)c2)o1
neurite formation score [1]: 4.9
neurite formation score [2]: 5.54

Cn1sc(=O)n(Cc2ccccc2)c1=O
neurite formation score [1]: 2.96
neurite formation score [2]: 4.25
